Drawing on the supplement of paper PMC4723716, this text covers viability index for 44 molecules.

This test has as its system Plasmodium falciparum NF54 stage V gametocytes. In words: viability index relative to DMSO control (fraction); higher = less gametocyte killing. The following applies: 2.5 µM, incubation time: 72 h. The protocol: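 Broad DOS informer set and blood-stage-active DOS compounds screened in duplicate at 2.5 µM against P. falciparum NF54 stage V gametocytes with the serum-free one-step SaLSSA (1536-well): 72 h at 37 °C under low oxygen, then saponin lysis and MitoTracker Red CMXRos staining, with high-content imaging. Viability index = viable-object count divided by the plate mean of DMSO wells (0 = killed, about 1 = inactive).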

The mark [1] stands for this setting: library set: Broad Institute DOS.

“And” between values parts separate entries of the source, which are not always exact repeats. Equal entries are not always repeated. ± gives the uncertainty stated by the source. The full ranking holds about 9,900 compounds; the median of “viability index relative to DMSO control” is about 1, and the lowest 2% start at about 0.85. Only a selection was taken, and the lowest values are over-represented in it overall.

Regarding `C[C@@H](NC(=O)C[C@H]1C=C[C@@H](NS(=O)(=O)c2cccc(F)c2)[C@H](CO)O1)c1ccccc1`, the viability index under setting [1] is 1.17 ± 0.04. The same measure, in the same setting: the same measure for `CC(C)(C)[S@](=O)N1Cc2cc(C(=O)NCc3ccccn3)nc(-c3cccc(-c4ccccc4F)c3)c2[C@@H]1CCO`: 0.955 ± 0.08; for `C[C@@H]1CN([C@@H](C)CO)C(=O)c2cccc(NC(=O)C3CCOCC3)c2O[C@@H]1CN(C)C(=O)Nc1cccc2ccccc12`: 0.974 ± 0.06.

On to `O=C(Nc1ccccc1F)N1CCCCN2[C@@H](CO)[C@@H](c3ccc(/C=C/c4ccccc4)cc3)[C@@H]2C1`, for which the viability index under setting [1] came out at 0.8892 ± 0.0057. On to `COc1ccccc1CNC(=O)C[C@@H]1C[C@@H]2c3cc(NC(=O)C4CCC4)ccc3O[C@@H]2[C@@H](CO)O1`, for which, under setting [1], the viability index was found to be 1.01 ± 0.015. Take `Cc1noc(C)c1S(=O)(=O)N(C)C[C@H]1OCCCC[C@H](C)Oc2ccc(NS(=O)(=O)c3cn(C)cn3)cc2C(=O)N([C@H](C)CO)C[C@@H]1C`: the viability index under setting [1] worked out at 1.08 ± 0.019. In the case of `C[C@@H]1CN([C@@H](C)CO)C(=O)c2cc(NC(=O)CCC(F)(F)F)ccc2O[C@@H](C)CCCCO[C@@H]1CN(C)C(=O)Nc1cccc2ccccc12`, the viability index under setting [1] came out at 0.734 ± 0.082. Under setting [1], `O=C(C[C@@H]1C[C@H]2c3cc(NS(=O)(=O)c4ccccc4)ccc3O[C@H]2[C@@H](CO)O1)N1CCOCC1` gave a viability index of 1.05 ± 0.026. Still for that read-out and setting: the same measure for `O=C(C[C@@H]1C=C[C@H](NC(=O)Nc2ccccc2F)[C@@H](CO)O1)NCc1ccc(-c2ccccc2)cc1`: 1.11 ± 0.14.

For `COc1ccc2c3c([nH]c2c1)[C@@H](CO)N(C[C@]31CN(C1)C(=O)NC(C)C)C(=O)C1CCOCC1`, the viability index under setting [1] was 1.03 ± 0.045. On the same count and under the same terms, the same measure for `Cc1ccccc1-c1ccc([C@H]2[C@H]3CN(S(C)(=O)=O)CC(=O)N3[C@H]2CO)cc1`: 0.975 ± 0.047. Molecule `CN1CCN(C(=O)C[C@H]2CC[C@@H]3[C@H](COC[C@H](O)CN3Cc3cccc(-c4ccncc4)c3)O2)CC1` displayed a viability index under setting [1] of 1.08 ± 0.028. With `COc1ccc(S(=O)(=O)N(C)C[C@@H]2OCc3ccccc3-c3c(n(C)c4ccccc34)C(=O)N([C@@H](C)CO)C[C@@H]2C)cc1`, the viability index (library set: Broad Institute Blood Stage) was 0.936 ± 0.044.

Turning to `COc1ccc2c3c([nH]c2c1)[C@@H](CO)N(C[C@]31CCN(CC1)C(=O)Cc1cccnc1)S(=O)(=O)c1ccc(C)cc1`, the viability index under setting [1] stood at 0.827 ± 0.019. Molecule `C/C=C/c1ccc([C@H]2[C@@H]3CN(C(=O)Nc4ccccc4F)C[C@H]2N3)cc1` registered a viability index under setting [1] of 1.06 ± 0.034. Molecule `COc1cccc(C#Cc2ccc([C@H]3[C@H]4CN(C(=O)Cc5cccnc5)CC(=O)N4[C@H]3CO)cc2)c1` returned a viability index under setting [1] of 1.057 ± 0.0037. On the same count and under the same terms, the same measure for `Cc1noc(C)c1S(=O)(=O)N(C)C[C@@H]1Oc2c(NC(=O)c3ccc(-c4nccs4)cc3)cccc2C(=O)N([C@H](C)CO)C[C@@H]1C`: 0.978 ± 0.068. For the molecule `COc1ccc2c3c([nH]c2c1)[C@@H](CO)N(Cc1ccc(Cl)cc1)C[C@]31CCN(Cc2nccs2)CC1`, under setting [1], the viability index worked out at 0.814 ± 0.015. Molecule `O=C(C[C@H]1CC[C@H](NS(=O)(=O)c2ccc(F)cc2)[C@@H](CO)O1)N1CCN(c2ccccc2)CC1` registered a viability index under setting [1] of 1.09 ± 0.13. `CC(C)(C)[S@](=O)N1Cc2cc(C(=O)NCc3ccccc3F)nc(-c3cccc(-c4cncnc4)c3)c2[C@@H]1CCO` had a viability index under setting [1] of 0.89 ± 0.056. Molecule `O=C(Cc1ccncc1)NCC[C@H]1CC[C@H](NS(=O)(=O)c2ccccc2Cl)[C@H](CO)O1` showed a viability index under setting [1] of 1.09 ± 0.031. Under setting [1], `Cc1noc(C)c1S(=O)(=O)Nc1ccc2c(c1)C(=O)N([C@@H](C)CO)C[C@@H](C)[C@@H](CN(C)C(=O)Nc1cccc3ccccc13)OCCCC[C@H](C)O2` displayed a viability index of 0.828 ± 0.11. With `CCCNC(=O)N1[C@H](C#N)[C@@H](c2ccc(C#Cc3cccc(F)c3)cc2)[C@@H]1CO`, the viability index under setting [1] is 0.981 ± 0.013.

Regarding `CC(C)C[C@H]1COCc2cn(nn2)CC[C@@H](Cc2ccc(Cl)cc2)C(=O)N1`, under setting [1], the viability index was determined as 0.955 ± 0.036. The same measure, in the same setting: the same measure for `C[C@@H]1COCn2nncc2CC[C@H](Cc2cccc(Cl)c2)C(=O)N1`: 1.09 ± 0.051; for `NCC[C@@H]1CC[C@@H](NS(=O)(=O)c2ccc(Cl)cc2)[C@@H](CO)O1`: 1.02 and 1.13; for `NCC[C@H]1CC[C@H](NS(=O)(=O)c2ccc(Cl)cc2)[C@H](CO)O1`: 0.803 and 1.11. The molecule `COc1cccc(S(=O)(=O)N(C)C[C@H]2OCc3ccccc3-c3c(n(C)c4ccccc34)C(=O)N([C@@H](C)CO)C[C@@H]2C)c1` came in with a viability index under setting [1] of 0.956 ± 0.013. The molecule `COc1ccc2c3c([C@H](CO)N(C[C@]33CCN(CC3)C(=O)c3ccc4OCOc4c3)C(=O)Nc3ccc(F)cc3)n(C)c2c1` registered a viability index under setting [1] of 0.846 ± 0.055. On the same count and under the same terms, the same measure for `Cc1ccc(S(=O)(=O)Nc2ccc3c(c2)CC(=O)N([C@H](C)CO)C[C@@H](C)[C@@H](CN(C)S(=O)(=O)c2ccccc2)O3)cc1`: 0.949 ± 0.021; for `Cc1noc(C)c1S(=O)(=O)N(C)C[C@H]1OCCCC[C@@H](C)Oc2ccc(N(C)C)cc2C(=O)N([C@H](C)CO)C[C@@H]1C`: 1.02 ± 0.029. As for `Cc1ccccc1S(=O)(=O)N1C[C@@H]2N[C@H](C1)[C@@H]2c1ccc(/C=C/c2ccccc2)cc1`, the viability index under setting [1] came out at 0.771 ± 0.028. On the same count and under the same terms, the same measure for `C[C@H]1CN([C@@H](C)CO)C(=O)c2cccc(NC(=O)c3cnccn3)c2O[C@H]1CN(C)C(=O)NC1CCCCC1`: 1.01 ± 0.033; for `COc1ccc2c3c([C@@H](CO)N(Cc4nccs4)C[C@]33CCN(CC4CCCC4)CC3)n(C)c2c1`: 0.848 ± 0.029; for `N#C[C@@H]1[C@H](c2ccccc2C2=CCCCC2)[C@H](CO)N1C(=O)CN1CCOCC1`: 1.17 ± 0.13.

For `COc1ccc2c3c([C@@H](CO)N(Cc4ccccc4Cl)C[C@]33CCN(CC3)C(=O)CC3CC3)n(C)c2c1`, under setting [1], the viability index came to 0.939 ± 0.025.

As to `CCCNC(=O)N1C[C@@H](O)COC[C@H]2O[C@@H](CC(=O)OC)CC[C@@H]21`, under setting [1], the viability index is 1.14 ± 0.053. The molecule `C[C@H]1CN([C@@H](C)CO)C(=O)c2ccccc2-c2ccccc2CO[C@@H]1CN(C)C(=O)[C@@H]1CCCN1C` gave a viability index under setting [1] of 0.946 ± 0.043. On to `Cc1noc(C)c1S(=O)(=O)N(C)C[C@H]1OCc2cn(nn2)CCCC(=O)N([C@H](C)CO)C[C@@H]1C`, for which, under setting [1], the viability index came out at 0.952 ± 0.014. On the same count and under the same terms, the same measure for `O=C(Nc1cccc(F)c1)N1CCCCN2[C@H](CO)[C@@H](c3ccc(C#Cc4cccnc4)cc3)[C@H]2C1`: 0.8437 ± 0.0061. Turning to `CC(C)NC(=O)Nc1cccc2c1O[C@@H](CN(C)C(=O)Nc1ccccc1)[C@H](C)CN([C@H](C)CO)C2=O`, the viability index under setting [1] came out at 1.05 ± 0.17. As to `O=C(C[C@@H]1C=C[C@@H](NC(=O)Nc2ccc3c(c2)OCO3)[C@@H](CO)O1)NCCCN1CCOCC1`, the viability index under setting [1] came out at 1.02 ± 0.075. `O=C(Nc1cccc(F)c1)N1CCCCN2[C@H](CO)[C@H](c3ccc(C#Cc4cccnc4)cc3)[C@@H]2C1` gave a viability index under setting [1] of 1.05 ± 0.024.

`C[C@@H]1C/C=C/C[C@@H](c2ccccc2)NC(=O)[C@H](C)N(C)C(=O)c2ccccc2O1.C[C@@H]1C/C=C\C[C@@H](c2ccccc2)NC(=O)[C@H](C)N(C)C(=O)c2ccccc2O1`: under setting [1], the viability index stood at 1 ± 0.069.
